Data reported in ChEMBL document CHEMBL4513216, “Probing the Open Global Health Chemical Diversity Library for Multistage-Active Starting Points for Next-Generation Antimalarials” (ACS Infect Dis, 2020).
The campaign covered roughly 69,000 compounds. About 8,600 (12%) showed an effect of 50% or more. This excerpt belongs to a sample that is enriched for strong results.

What follows are compounds tested on Plasmodium berghei (assay: Screen against P. berghei liver stage (PbLuc), transformed with Luciferase, at 10uM). Conditions: tested at 10 uM.
Format: functional, HepG2

| SMILES | INHIBITION |
| --- | --- |
| CCN1CCOCC12CCN(c1nccs1)CC2 | 54.8% |
| CCS(=O)(=O)NCC(=O)N1CC2(CCCC2)c2c(F)cccc21 | 62.4% |
| CS(=O)(=O)N1CCC(C(=O)NCCCn2cc(Cl)cn2)CC1 | 40.3% |
| CCC(CC)c1cc(CNC(=O)N2CCCC(C(=O)NC)C2)on1 (configuration not stated) | 64.6% |
| Cc1ccc(C)c(C(=O)N2CCOC(CCN(C)C)C2)c1 (configuration not stated) | 37.6% |
| N#Cc1ccccc1N1CCN(C(=O)NCC(=O)N2CCCC2)CC1 | -9.1% |
| CCc1cccc(N2CCC(NC(=O)c3ccc(=O)[nH]n3)CC2)c1 | 21.9% |
| Cc1cc(-c2nccs2)nc(C2CCN(Cc3ccccn3)CC2)n1 | 23.9% |
| COc1ccc(NC(=O)C2CC2)cc1OCc1cccnc1 | 34.1% |
| CN(CC(N)=O)Cc1ccc(F)cc1Cl | -59.5% |
| O=C(c1ccc(Cl)s1)N1CCC2(COc3ncccc3S(=O)(=O)N2)C1 (configuration not stated) | 2.69% |
| CSC(C)C(=O)N(C)CC(=O)Nc1ccc(Br)cn1 (configuration not stated) | -17.6% |
| CCN(CC)S(=O)(=O)N1CCCC(c2nccn2Cc2ccncc2)C1 (configuration not stated) | 70.1% |
| Cc1cc(CC(C)Nc2nc(C3CCCC3)nc3c2cnn3C)[nH]n1 (configuration not stated) | 45.1% |
| Cc1cc(C)n(CC2CCCN2CC(=O)N(C)Cc2ccco2)n1 (configuration not stated) | 4.71% |
| c1cncc(C[C@H]2[C@H](N3CCOCC3)CCN2Cc2cccs2)c1 | -7.24% |
| CC(C)(C)c1nc(CN2CCCC(c3noc(C4CC4)n3)C2)no1 (configuration not stated) | -41.1% |
| CSc1ccc2cc(CN(C)CCc3cn[nH]c3)c(=O)[nH]c2c1 | 20.8% |
| COCCNC(=O)c1cc(S(=O)(=O)N2CCCCCC2)cs1 | 45.6% |
| CCOc1ccccc1CC(=O)N1C[C@@H](C(=O)O)[C@H](c2ccncc2)C1 | -5.32% |
| CCNC(=O)[C@@H]1C[C@@H](N)CN1Cc1ccc(-c2ccccc2C#N)o1 | 23.9% |
| CCn1cc(S(=O)(=O)N2CCN(S(=O)(=O)c3ccc(Br)s3)CC2)cn1 | 41% |
| COc1cccc(CNc2c(C)cnc3c2c(=O)n(C)c(=O)n3C)c1 | 48.1% |
| O=C(O)c1ccnc(-c2ccnc(N3CCC(F)(F)CC3)n2)c1 | 30.3% |

| SMILES | INHIBITION |
| --- | --- |
| COCC1(NC(=O)C(c2ccc(F)cc2)N(C)C)CCCC1 (configuration not stated) | 21.1% |
| CN(C)c1cccc(C2CCCN2Cc2nnnn2C2CC2)c1 (configuration not stated) | 26.6% |
| COCC(C)(C#N)NC(=O)COc1ccccc1 (configuration not stated) | 66.7% |
| CC(=O)Nc1ncc(S(=O)(=O)Nc2cccc(F)c2)s1 | -13% |
| CCN(Cc1ccccc1)c1ncnc2c(C)nn(CC)c12 | -1.57% |
| CCS(=O)(=O)N1CC(c2nc(-c3cccs3)no2)C1 | 9.41% |
| CCc1noc(C)c1C(=O)N1CCCC1Cn1cccn1 (configuration not stated) | 45.7% |
| COCC(=O)N1CC2=CC(C)(C)COc3ccc(OC)c(c32)C1 | 48% |
| COc1ccc(CN2CC(n3cccn3)C2)cc1F | 4.34% |
| CN(C)C(=O)N1CCN(c2ccc3ccc(C(=O)NC4CC4)cn23)CC1 | -14.7% |
| NC(=O)C1CCCN1C1CCN(C(=O)c2ccc3c(c2)OCO3)CC1 (configuration not stated) | 19.9% |
| CNC(=O)NCc1nn(-c2ccccc2)c2c1CCC2 | 10.675% |
| COCc1cc(N2CCOCC2)n2nccc2n1 | -11.9% |
| Cc1nc(COCc2cnc3n2CCN(CC2CCC2)C3C)cs1 (configuration not stated) | 50.2% |
| O=C(NCCCN1CCOCC1)c1cccc(OCc2ccccc2)c1 | 30% |
| CN(CCn1ccc2ccccc21)C(=O)Cc1nnn[nH]1 | 62.8% |
| Cc1cccc(CN(Cc2ccc(C)o2)C2CC(C)(C)NC(C)(C)C2)n1 | 53.5% |
| O=C(CCN1CCCO1)NC1CCCN(CC2CCCCC2)C1 (configuration not stated) | 50.5% |
| CNCc1ccc([C@@H]2CN(C(C)=O)C[C@H]2C(=O)N(C)C)cc1 | 35.55% |
| NC(=O)c1ccc(NC(=O)c2ccncc2F)cn1 | 9% |
| O[C@H]1[C@H](n2cc(-c3cccnc3)nn2)c2ccccc2C12CCNCC2 | 31.2% |
| CC(C)N1CCCC(CN(C)c2ccc(Cn3ccnc3)cn2)C1 (configuration not stated) | -23.4% |
| CCNc1cc2c(nn1)CCN(C(=O)c1ccc(-n3cnnc3)cc1)C2 | 19.6475% |
| CN(Cc1ccc(N(C)C)cc1)C(=O)c1cc2c([nH]c1=O)CCCC2=O | -42.975% |

| SMILES | INHIBITION |
| --- | --- |
| COCc1nc(C(=O)NS(=O)(=O)c2cc(Br)ccc2C)cs1 | 8.55% |
| CC(C)(C)NC(=O)COc1ccc(CNCc2ccccn2)cc1 | -6.39% |
| Cc1cc(N)nc(SC2CCN(c3ccccc3)C2=O)n1 (configuration not stated) | 6.94% |
| COc1cccc(OCC2CCCN(C(=O)CCn3ccnc3)C2)c1 (configuration not stated) | 82.2% |
| COc1cccn(CC(=O)N2CCCC3(CCCO3)CC2)c1=O (configuration not stated) | -2.61% |
| CCn1ccnc1C1CCN(C(=O)C(O)c2ccc(Cl)cc2)CC1 (configuration not stated) | 6.66% |
| COc1cc(N2CC[C@H](O)[C@@H]2Cc2ccccc2)ncn1 | 75.4% |
| CCOc1cc(CNCc2nc(C)cc(=O)[nH]2)c(Cl)cc1OC(C)C | 39.6% |
| O=C(Cc1ccc2c(c1)CCCC2)NCCNc1cnccn1 | 31.9% |
| CN(Cc1ccc(F)cc1)S(=O)(=O)N1CCOCC1 | -8.005% |
| CC(=O)Nc1cnc(-n2ccnc2)nc1 | 13.8% |
| O=C(c1ccc(O)nc1)N1Cc2ccccc2OC2(CCOCC2)C1 | 25.6% |
| CC(CNC(=O)c1c[nH]nn1)Oc1ccc(Cl)cc1 (configuration not stated) | 51.6% |
| Cc1ccc(S(=O)(=O)NCCOc2ccc3nnc(C)n3n2)s1 | 57.4% |
| c1csc(-c2nc(CN3CCCCC3Cn3cccn3)co2)c1 (configuration not stated) | 11.5% |
| COCC1CN(Cc2ccoc2)Cc2nnn(C)c21 (configuration not stated) | -6.21% |
| CCN(Cc1ccccc1)C(=O)CN1CCCCC1Cn1cncn1 (configuration not stated) | 38.5% |
| Cc1cc(C(=O)NC2CCN(c3nnc(C)c(C)c3C#N)CC2)no1 | 3.87% |
| CN1CCC(N(C)C(=O)c2cnn(-c3ccccc3Br)c2N)CC1 | 27.3% |
| CC(C)(C)Cc1nnc(NCc2ccsc2)o1 | 53.4% |
| N#CC1(C(=O)N2Cc3cc(-c4cc[nH]n4)ccc3C2c2cnco2)CC1 (configuration not stated) | -18.3% |
| Cc1occc1C(=O)N1CCC2(CCN(Cc3ccccn3)C2=O)C1 (configuration not stated) | 65.7% |
| CCn1cc(S(=O)(=O)NC(CO)Cc2c[nH]c3ccccc23)cn1 (configuration not stated) | 19.3% |
| CNC(=O)NC(=O)CSC(C)c1ccccc1F (configuration not stated) | 55% |
